Data reported in the supplement of paper PMC4840960.
Structures can show the parent of a compound that is named as a salt. ± gives the standard deviation of the averaged measurements.

System: E18 rat cortical neuron-glia co-culture
Experiment: fiber score / MBP score (myelination specific beyond OL differentiation) (ratio); higher = more myelination-specific MBP alignment
Details: 5 µM; treatment time: 8 days (DIV5-DIV13)
Outline: (§1)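 Primary E18 rat cortical co-cultures (papain-dissociated, 20,000 cells/well on poly-d-lysine/laminin 96-well plates) received library compounds at 1 or 5 µM in myelination medium from DIV5 to DIV13. Cells were fixed in 4 % paraformaldehyde and immunostained for MBP and Olig2 with DAPI, and four 10X fields per well in duplicate wells were analysed. The read-out is fiber score (continuous MBP fiber length per Olig2+ nucleus) divided by MBP score (thresholded MBP area × intensity per Olig2+ nucleus).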

Structure (SMILES) | fiber score / MBP score
c1cncc([C@@H]2CCCN2)c1 [Nornicotine] | 0.836
Cc1ccc(-c2nc3ccc(C)cn3c2CC(=O)N(C)C)cc1 [Zolpidem] | 0.776
Cc1ncc2n1-c1ccc(Cl)cc1C(c1ccccc1F)=NC2 [Midazolam] | 1.88
CCCN1C[C@H](CSC)C[C@@H]2c3cccc4[nH]cc(c34)C[C@H]21 [Pergolide] | 0.278
C[C@]12CCC(=O)C=C1CC[C@@H]1[C@@H]2CC[C@@]2(C)[C@H]1CC[C@]2(C)O [Methyltestosterone] | 0.755
c1ccc2c(c1)Nc1ccccc1S2 [Phenothiazine] | 0.89
C#CCN(C)[C@H](C)Cc1ccccc1 [Selegiline] | 1.02 ± 0.14
C[C@]12CC[C@H]3[C@@H](CCC4=CC(=O)CC[C@@H]43)[C@@H]1CC[C@@H]2O [Nandrolone] | 0.883
CC(C)c1cccc(C(C)C)c1O [Propofol] | 0.895
C=C1C[C@@H]2[C@H](CC[C@]3(C)C(=O)CC[C@@H]23)[C@@]2(C)C=CC(=O)C=C12 [Exemestane] | 0.86
CCCC(C)(COC(N)=O)COC(=O)NC(C)C (centres undefined) [Carisoprodol] | 0.796
c1ccc(Cn2ccnc2)cc1 [1-Benzylimidazole] | 0.942
C[C@]12CC[C@H](O)CC1=CC[C@@H]1[C@@H]2CC[C@]2(C)C(=O)CC[C@@H]12 [Dehydroepiandrosterone] | 0.965
CC[C@]1(O)CC[C@H]2[C@@H]3CCC4=CCCC[C@@H]4[C@H]3CC[C@@]21C [Ethylestrenol] | 1.72
COc1ccc2c(c1)[C@]13CCCC[C@@H]1[C@H](C2)N(C)CC3 [Dextromethorphan] | 0.893
COc1cc([C@@H]2c3cc4c(cc3[C@H](O)[C@H]3COC(=O)[C@H]23)OCO4)cc(OC)c1OC [Podophyllotoxin] | 0.31
CCOC(=O)c1cncn1[C@H](C)c1ccccc1 [Etomidate] | 0.987 ± 0.1
C[N+]1(CCC(C(N)=O)(c2ccccc2)c2ccccc2)CCCCC1 [Fenpiverinium] | 1.19
CN1CC[C@]23CCCC[C@H]2[C@H]1Cc1ccc(O)cc13 [Levorphanol] | 0.735
CC(NC(C)(C)C)C(=O)c1cccc(Cl)c1 (centres undefined) [Bupropion] | 0.467 ± 0.35
CN1CC[C@@H](c2ccc(F)cc2)[C@H](COc2ccc3c(c2)OCO3)C1 [N-Methylparoxetine] | 0.379
CN1[C@@H]2CC[C@H]1C[C@@H](OC(=O)[C@H](CO)c1ccccc1)C2 [Hyoscyamine] | 0.692
CNCC(O)c1ccc(O)cc1 (centres undefined) [Synephrine] | 0.702
Oc1ccc2c3c1O[C@H]1[C@@H](O)CC[C@@]4(O)[C@@H](C2)N(CC2CCC2)CC[C@]314 [Nalbufina] | 0.955
CC(C)CC(N(C)C)C1(c2ccc(Cl)cc2)CCC1 (centres undefined) [Sibutramine] | 1.02 ± 0.064
CN1CC[C@]2(c3cccc(O)c3)Cc3nc4ccccc4cc3C[C@H]2C1 | 0.822
FC(F)(F)c1cccc(N2CCNCC2)c1 [1-(3-trifluoromethylphenyl)piperazine hydrochloride (TFMPP)] | 0.613

System: E18 rat cortical neuron-glia co-culture
Experiment: myelination (MBP fiber length per Olig2+ nucleus), % of 1 µM DAPT response (DMSO = 0) (% of DAPT); higher = more myelination, active = 50 or more
Details: 1 µM; treatment time: 8 days (DIV5-DIV13)
Outline: as §1, with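 “Myelination was continuous straight” for “The read-out is fiber score (continuous”, “nucleus, normalised to 0.1 % DMSO (0) and a 1 µM positive control (100).” for “nucleus) divided by MBP score (thresholded MBP area × intensity per Olig2+ nucleus).”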

Structure (SMILES) | myelination
c1cncc([C@@H]2CCCN2)c1 [Nornicotine] | -20.2 (inactive)
Cc1ccc(-c2nc3ccc(C)cn3c2CC(=O)N(C)C)cc1 [Zolpidem] | -6.37 (inactive)
Cc1ncc2n1-c1ccc(Cl)cc1C(c1ccccc1F)=NC2 [Midazolam] | -0.202 (inactive)
CCCN1C[C@H](CSC)C[C@@H]2c3cccc4[nH]cc(c34)C[C@H]21 [Pergolide] | -19.3 (inactive)
C[C@]12CCC(=O)C=C1CC[C@@H]1[C@@H]2CC[C@@]2(C)[C@H]1CC[C@]2(C)O [Methyltestosterone] | -24.8 (inactive)
c1ccc2c(c1)Nc1ccccc1S2 [Phenothiazine] | -16.1 (inactive)
C#CCN(C)[C@H](C)Cc1ccccc1 [Selegiline] | -16 (inactive)
C[C@]12CC[C@H]3[C@@H](CCC4=CC(=O)CC[C@@H]43)[C@@H]1CC[C@@H]2O [Nandrolone] | -3.41 (inactive)
CC(C)c1cccc(C(C)C)c1O [Propofol] | -3.16 (inactive)
C=C1C[C@@H]2[C@H](CC[C@]3(C)C(=O)CC[C@@H]23)[C@@]2(C)C=CC(=O)C=C12 [Exemestane] | -11.3 (inactive)
CCCC(C)(COC(N)=O)COC(=O)NC(C)C (centres undefined) [Carisoprodol] | -13 (inactive)
c1ccc(Cn2ccnc2)cc1 [1-Benzylimidazole] | -11.8 (inactive)
C[C@]12CC[C@H](O)CC1=CC[C@@H]1[C@@H]2CC[C@]2(C)C(=O)CC[C@@H]12 [Dehydroepiandrosterone] | 18.9 (inactive)
CC[C@]1(O)CC[C@H]2[C@@H]3CCC4=CCCC[C@@H]4[C@H]3CC[C@@]21C [Ethylestrenol] | -13.8 (inactive)
COc1ccc2c(c1)[C@]13CCCC[C@@H]1[C@H](C2)N(C)CC3 [Dextromethorphan] | 5.05 (inactive)
COc1cc([C@@H]2c3cc4c(cc3[C@H](O)[C@H]3COC(=O)[C@H]23)OCO4)cc(OC)c1OC [Podophyllotoxin] | -13.9 (inactive)
CCOC(=O)c1cncn1[C@H](C)c1ccccc1 [Etomidate] | -14.6 (inactive)
C[N+]1(CCC(C(N)=O)(c2ccccc2)c2ccccc2)CCCCC1 [Fenpiverinium] | 4.83 (inactive)
CN1CC[C@]23CCCC[C@H]2[C@H]1Cc1ccc(O)cc13 [Levorphanol] | -27.6 (inactive)
CC(NC(C)(C)C)C(=O)c1cccc(Cl)c1 (centres undefined) [Bupropion] | -29.5 (inactive)
CN1CC[C@@H](c2ccc(F)cc2)[C@H](COc2ccc3c(c2)OCO3)C1 [N-Methylparoxetine] | -58.7 (inactive)
CN1[C@@H]2CC[C@H]1C[C@@H](OC(=O)[C@H](CO)c1ccccc1)C2 [Hyoscyamine] | -15.1 (inactive)
CNCC(O)c1ccc(O)cc1 (centres undefined) [Synephrine] | -6.47 (inactive)
Oc1ccc2c3c1O[C@H]1[C@@H](O)CC[C@@]4(O)[C@@H](C2)N(CC2CCC2)CC[C@]314 [Nalbufina] | -19 (inactive)
CC(C)CC(N(C)C)C1(c2ccc(Cl)cc2)CCC1 (centres undefined) [Sibutramine] | -9.43 (inactive)
CN1CC[C@]2(c3cccc(O)c3)Cc3nc4ccccc4cc3C[C@H]2C1 | -18.1 (inactive)
FC(F)(F)c1cccc(N2CCNCC2)c1 [1-(3-trifluoromethylphenyl)piperazine hydrochloride (TFMPP)] | -32.2 (inactive)
